According to PubChem BioAssay (NCI):
This is part of a sample that, as a whole, favours compounds with a hit. Of some 83,000 tested, about 20% had one in any assay.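 Step 1: grow cells in 96-well plates. Step 2: add test compound at a single concentration. Step 3: incubate 48 h. Step 4: record percent growth.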 A number with no mark means an inactive call. Activity calls are given as the source filed them. Rule for the calls: active = growth percent below 10; inactive = the rest.

Each molecule was assayed on MDA-MB-468 breast (assay: NCI-60 one-dose screen, 48 h (100 = growth as untreated, 0 = no growth, -100 = all killed)). Details: 10 µM unless noted.

| Compound | growth |
| --- | --- |
| CNS(=O)(=O)Oc1ccc(-c2sc3cc(OS(=O)(=O)NC)ccc3c2C(=O)c2ccc(OCCN3CCCCC3)cc2)cc1 | 63.1% |
| Nc1c(C(=O)c2ccccc2)sc2nc(-c3cnccn3)cc(-c3cccs3)c12 | 111% |
| CN(C)CCS(=O)(=O)Nc1cc(-c2ccc3ncnc(Nc4ccc(F)c(Cl)c4)c3c2)cnc1Cl | -53% (active) |
